Screening results as filed in PubChem.
AMA1-RON2 inh = AMA1-RON2 (P. falciparum) interaction inhibition | AlphaScreen AMA1-biotinylated RON2 peptide binding | Potency, µM (highest dose often 58.2 µM), inactives show at the highest dose activity change, negative = inhibition, actives largely listed as inhibitors | actives 0.2% (n = 360,000);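 also: 0% = vehicle wells and -100% = peptide control; nearly all actives have a fitted effect of over 45% in size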
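AMA1 (3D7) with his tag at 25 nM final met compounds first, then biotinylated RON2 peptide at 25 nM; detection used donor plus acceptor beads, 10 µg/mL apiece, read by AlphaScreen after 30 min at room temperature.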
Pf growth 48h = P. falciparum growth inhibition at 48 hours (one generation); P. falciparum luciferase growth in erythrocytes, 48 h; Potency, µM (titrated, usually from 28.7 µM), for the others: at the top dose activity change, negative = inhibition, actives largely listed as inhibitors; actives 5.9% (n = 310,000); AID 504832
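Compounds are pin-transferred into medium, infected erythrocytes (2% hematocrit, 0.1% parasitemia final) are added, and plates sit one parasite generation at 37 C in 5% CO2. Detection reagent is then added and luminescence measured.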
AmpC inh no detg = AmpC beta-lactamase inhibition without detergent; AmpC nitrocefin hydrolysis, absorbance 480 nm, 0.0001% Triton; Potency, µM (doses to about 57.1 µM), without a hit: at the top dose activity change, negative = inhibition, most hits filed as inhibitors; actives 0.52% (n = 330,000);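 also: plate controls were no compound for no effect and no enzyme for full effect; nearly all actives have a fitted effect of over 20% in size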
Target sequence (P00811 whole entry, looked up): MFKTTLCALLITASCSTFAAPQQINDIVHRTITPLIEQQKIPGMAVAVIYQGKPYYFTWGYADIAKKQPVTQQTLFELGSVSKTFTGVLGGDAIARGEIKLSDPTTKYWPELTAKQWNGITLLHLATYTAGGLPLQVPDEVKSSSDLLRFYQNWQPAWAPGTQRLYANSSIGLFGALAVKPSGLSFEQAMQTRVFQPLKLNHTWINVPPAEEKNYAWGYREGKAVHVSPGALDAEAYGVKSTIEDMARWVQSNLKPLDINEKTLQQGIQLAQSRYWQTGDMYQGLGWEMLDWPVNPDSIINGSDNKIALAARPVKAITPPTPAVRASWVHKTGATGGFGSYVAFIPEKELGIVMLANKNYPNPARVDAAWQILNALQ
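AmpC (5.3 nM in the dispensed reagent) in 20 mM phosphate pH 7.0 with 0.01% (detergent screen) or 0.0001% Triton X-100 was preincubated with compounds for 15 min at room temperature. Nitrocefin was then added from an 800 uM solution, and hydrolysis was followed at 480 nm.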
Pf growth 96h = P. falciparum growth inhibition at 96 hour, primary screen for plastid delayed-death inhibitors; actives 6.9% (n = 320,000); P. falciparum luciferase reporter growth, 96 h; Potency, µM (doses to about 28.7 µM), without a hit: at the top dose activity change, negative = inhibition, usual class: inhibitors; AID 504834
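Parasite growth measured via integrated firefly luciferase reporter in P. falciparum. Infected erythrocytes at 2% hematocrit, 0.05% parasitemia final were treated 96 hours at 37 C under 5% CO2, and luminescence was read.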
AmpC inh detg = blocks E. coli AmpC beta-lactamase in detergent assay | P00811 | AmpC hydrolysis of nitrocefin, absorbance 480 nm, 0.01% Triton | Potency, µM (highest dose often 114 µM), inactives show at the highest dose activity change, negative = inhibition, most hits filed as inhibitors | actives 0.041% (n = 370,000) | AID 485294;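 also: 0% = no-compound wells and -100% = no-enzyme wells; nearly all actives have a fitted effect of over 25% in size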
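AmpC (5.3 nM in the dispensed reagent) in 20 mM phosphate pH 7.0 with 0.01% (detergent screen) or 0.0001% Triton X-100 was preincubated with compounds for 15 min at room temperature. Nitrocefin was then added from an 800 uM solution, and hydrolysis was followed at 480 nm.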
HCV inh = HCV inhibition | Huh7.5.1 HCVcc-Cre infection, luciferase reporter, 44 h | Potency, µM (titrated, usually from 41.8 µM), without a hit: at the top dose activity change, negative = inhibition, most hits filed as inhibitors | actives 3.4% (n = 340,000)
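A cell-based infection assay in which seeded cells (1,000 per well) receive test compound after 4 h, are inoculated with HCVcc-Cre at approximately 0.5 moi, and are incubated 44 h before luminescence detection.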
Starred values were filed as active, the others as inactive; ? = inconclusive; . = no result given; [ ] = another dose, or the depositor's remark. Hits are enriched below; roughly 11% of the tested compounds scored in any of these assays. Calls follow the shape of the dose curve; as a rule, active = well fitted curve in the direction sought with a large enough effect; inconclusive = small, poorly fitted or top-dose-only effect, or another doubt; inactive = no such curve, though single readings can be large; an effect the other way counts as inactive or inconclusive. Unless noted, % is scaled to controls: 0 for no effect and ±100 for the full control effect; potency is read from the fitted curve at half-maximal effect.

SMILES	AMA1-RON2 inh	Pf growth 48h	AmpC inh no detg	Pf growth 96h	AmpC inh detg	HCV inh
COC(=O)c1[nH]c2ccc(C)cc2c1NC(=O)C(C)N1CCN(C2CCCCC2)CC1 (stereo not drawn)	3%	?	-1%	10µM*	-13%	9%
c1ccc(C2=Nn3c(nnc3-c3cccs3)SC2)cc1	-12%	-12%	-16%	3%	6%	?
CCCc1c(C)nc2c(OC)cccc2c1SCC(=O)O	-2%	?	-17%	2%	-11%	?
CC(C)c1ccc(S(=O)(=O)N2CCN(C(C)C(=O)N3CCCC3)CC2)cc1 (stereo not drawn)	-9%[11.6 µM]	?	26%	12µM*	9%	19%
Cc1ccsc1C1Nc2ccc3ncccc3c2C2=C1C(=O)CC(C)(C)C2 (stereo not drawn)	3%	1.7µM*	10%	1.2µM*	7%	-6%
CS(=O)(=O)N(Cc1ccco1)CC(O)Cn1c2ccccc2c2ccccc21 (stereo not drawn)	-11%	9.3µM*	59%	.	2%	-5%
COc1cccc(NC(=O)CN(C)C(=O)c2ccccc2OCC(=O)Nc2cccc(C(F)(F)F)c2)c1	22%	-24%	24%	-13%	?	-23%[8.37 µM]
COc1cccc(-c2nc3ccc(C(=O)N4CCCC(O)C4)cc3o2)c1 (stereo not drawn)	-5%	1%	60%	10µM*	-3%	-5%
CCCCCn1nc(C)c(/C=N/NC(=O)c2ccoc2C)c1C	31%	37%	-5%	-28%	-1%	?
OCCC1CN(Cc2cccc3nccnc23)CCN1Cc1ccc(F)cc1 (stereo not drawn)	3%	-8%	9%	?	-7%	5%
Cc1cccn2c(=O)c3cc(C(=O)NCc4ccco4)c(=N)n(C4CCCC4)c3nc12	6%	-4%	-19%	2%	3%	6.3µM*
COC(=O)C1(C)NC(c2ccc(O)cc2)C2C(=O)N(c3ccc4c(c3)OCCO4)C(=O)C21 (stereo not drawn)	22%	?	-22%	55%	-15%	9%
O=C(NCCCn1ccnc1)C1c2ccccc2Oc2ccccc21	-8%	-25%	12%	10µM*	-12%	4%
OCCN(CC#CC(O)(c1ccccc1)c1ccccc1)CCO	27%	8%	-4%	31%	1%	3%
COc1ccc(Cn2c(-c3ccc(Br)cc3)c[n+]3ccccc23)cc1	6%	0.66µM*	29%	0.13µM*	-19%	-11%
CC(=O)c1c(C)[nH]c(C(=O)OCc2c(F)cccc2Cl)c1C	-7%	-16%	-17%	22%	6%	10µM*
C=CCN(c1ccc(F)cc1)S(=O)(=O)c1cc(C(=O)NC2CCC(O)CC2)ccc1Cl (stereo not drawn)	9%	?	185%	5.2µM*	-2%	?
COc1cccc(/C=N/NC(N)=S)c1OCc1cccc(Cl)c1	66%	12µM*	-53%	3.7µM*	-1%	?
CCCCN1C(=O)c2[nH]nc(-c3ccccc3O)c2C1c1ccc(OCc2ccccc2)cc1 (stereo not drawn)	.	.	.	.	-2%	.
Cc1cc(C)c[n+](C(C)C(=O)c2ccc(-c3ccccc3)cc2)c1 (stereo not drawn)	-1%	1.3µM*	15%	28%	?	-10%
COc1ccc(NC(=O)CN(C)C(=O)c2oc3ccccc3c2C)cc1	-3%	?	3%	3.7µM*	-9%	-26%
CN1CCN(c2ncnc3c2[nH]c2ccc(F)cc23)CC1	7%	2.9µM*	-18%	?	-5%	10µM*
O=C(COc1ccc([N+](=O)[O-])cc1)Nc1cc(S(=O)(=O)N2CCCCC2)ccc1N1CCCCC1	-14%	?	-25%	?	-15%	3%
CCN(CC)c1ccc(N=Cc2c(O)n(-c3ccc(OC)cc3)c(=O)[nH]c2=O)cc1	-26%	.	-12%	10µM*	-5%	7%
COc1cc(Nc2nc3c(S(=O)(=O)c4ccccc4)nnn3c3ccc(Cl)cc23)cc(OC)c1	.	.	.	.	1%	.
Cc1ccc(NC(=O)N2CCN(c3nnc(C)c4c(C)n(-c5ccccc5)nc34)CC2)cc1Cl	.	.	.	.	20%	.
